Activity calls are given as the source filed them.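 The calls were made as follows: active = peak TRPC4 channel inhibition over 30% at some tested dose, plus a fitted dose response curve; inactive = no inhibition at any dose, or no curve fitted.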
The compounds below were run against Short transient receptor potential channel 4 (Mus musculus) (UniProt Q9QUQ5) (assay: TRPC4 channel inhibition, specificity check, SAR follow-up, selectivity assay for TRPC6 selective inhibitor project, cell-based, HEK293 TRPC4/mu-opioid, concentration-response (AID 504554)). Conditions: DAMGO-evoked Fluo-4 calcium ratio; series mostly up to 6.67 µM; fluorescence ratio, lower = inhibition: at the top concentration.
Sequence of Short transient receptor potential channel 4 (Mus musculus) (Q9QUQ5 whole entry, looked up): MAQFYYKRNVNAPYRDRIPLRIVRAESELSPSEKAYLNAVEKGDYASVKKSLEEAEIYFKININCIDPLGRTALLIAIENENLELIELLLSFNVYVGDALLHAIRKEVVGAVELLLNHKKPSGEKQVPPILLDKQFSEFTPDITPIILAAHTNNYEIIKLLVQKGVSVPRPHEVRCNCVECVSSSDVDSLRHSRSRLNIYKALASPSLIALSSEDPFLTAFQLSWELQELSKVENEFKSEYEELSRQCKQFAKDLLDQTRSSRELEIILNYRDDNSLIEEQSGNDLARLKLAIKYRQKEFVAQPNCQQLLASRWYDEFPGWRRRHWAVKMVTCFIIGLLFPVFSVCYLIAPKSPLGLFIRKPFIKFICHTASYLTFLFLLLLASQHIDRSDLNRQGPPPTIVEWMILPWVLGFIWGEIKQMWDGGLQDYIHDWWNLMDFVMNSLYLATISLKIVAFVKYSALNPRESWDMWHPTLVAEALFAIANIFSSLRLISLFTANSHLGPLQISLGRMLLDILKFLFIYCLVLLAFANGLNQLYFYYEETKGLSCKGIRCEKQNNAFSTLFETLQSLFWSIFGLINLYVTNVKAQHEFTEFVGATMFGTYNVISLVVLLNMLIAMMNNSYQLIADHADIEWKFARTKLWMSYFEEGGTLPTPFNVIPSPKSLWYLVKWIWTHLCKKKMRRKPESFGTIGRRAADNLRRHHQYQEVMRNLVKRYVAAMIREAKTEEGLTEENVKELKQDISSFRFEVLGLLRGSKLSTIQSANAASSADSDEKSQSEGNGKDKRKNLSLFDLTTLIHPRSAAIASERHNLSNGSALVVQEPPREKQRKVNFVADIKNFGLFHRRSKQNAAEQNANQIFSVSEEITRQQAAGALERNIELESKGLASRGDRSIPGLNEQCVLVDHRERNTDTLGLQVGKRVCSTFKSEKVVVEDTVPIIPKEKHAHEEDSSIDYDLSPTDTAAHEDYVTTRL

Fluorescence ratio, lower = inhibition, inactive:
CC(C)(C)n1cnc2cc(NCc3ccccc3Cl)ccc21 38.5
CC(C)(C)n1cnc2cc(NC(=O)c3cccs3)ccc21 55.2
CC(C)(C)n1cnc2cc(NCc3ccccc3O)ccc21 50.7
COc1ccc(CNc2ccc3c(c2)ncn3C(C)(C)C)c(OC)c1 52.9
CCOc1ccccc1CNc1ccc2c(c1)ncn2C(C)(C)C 40.9
Cc1ccc(CNc2ccc3c(c2)ncn3C(C)(C)C)cc1 41.2
CC(C)(C)n1cnc2cc(NCc3ccco3)ccc21 57.3
COc1ccc(CNc2ccc3c(c2)ncn3C(C)(C)C)cc1 51.1
COc1ccccc1CNc1ccc2c(c1)ncn2C(C)(C)C 44.4
CCN(CC)c1ccc(CNc2ccc3c(c2)ncn3C(C)(C)C)cc1 53.8
CC(C)c1ccc(CNc2ccc3c(c2)ncn3C(C)(C)C)cc1 38.7
COc1ccc(CNc2ccc3c(c2)ncn3C(C)(C)C)cc1OC 50
CC(=O)Nc1ccc2c(c1)ncn2C(C)(C)C 52.3
CC(C)(C)n1cnc2cc(NC(=O)c3ccccc3)ccc21 48.3
COc1cc(C(=O)Nc2ccc3c(c2)ncn3C(C)(C)C)cc(OC)c1OC 58.2
CC(C)(C)n1cnc2cc(NCc3cccc(Br)c3)ccc21 47.9
CC(C)(C)n1cnc2cc(NCc3ccc(Br)cc3)ccc21 49.4
CCOc1ccc(CNc2ccc3c(c2)ncn3-c2ccccc2)cc1 52.6
CCOc1ccc(CNc2ccc3c(c2)ncn3C(C)(C)C)cc1 44.9
COc1ccc(CNc2ccc3c(c2)ncn3-c2ccccc2)cc1 47
CC(C)(C)n1cnc2cc(NCc3cccs3)ccc21 49
CC(C)(C)n1cnc2cc(NCc3cccc4ccccc34)ccc21 38.9
CCC(=O)Nc1ccc2c(c1)ncn2C(C)(C)C 54.4
COc1ccc(OC)c(CNc2ccc3c(c2)ncn3C(C)(C)C)c1 42.2
COc1cccc(CNc2ccc3c(c2)ncn3C)c1OC 53.2
CC(C)(C)n1cnc2cc(NCc3ccc(Cl)cc3Cl)ccc21 39.5
CCCC(=O)Nc1ccc2c(c1)ncn2C(C)(C)C 55.1
CCc1ccc(CNc2ccc3c(c2)ncn3C(C)(C)C)cc1 40.6
CCOc1ccc(CNc2ccc3c(c2)ncn3C)cc1 54.2
CC(C)(C)n1cnc2cc(NC(=O)c3ccc(Cl)cc3)ccc21 50.5

outcome, inactive:
CN(C)c1ccc(CNc2ccc3c(c2)ncn3C(C)(C)C)cc1
COc1cccc(CNc2ccc3c(c2)ncn3C(C)(C)C)c1OC
